IDE act – human IDE activators in live cells, primary screen, fluorescence polarization, HEK cells, FAbeta-B substrate; Insulin-degrading enzyme (Homo sapiens), P14735; FAbeta-B cleavage; 0% vehicle, 100% cell-free pure enzyme wells; activation, % at 5.96 µM; actives 0.073% (n = 340,000); AID 493087, 2011;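 active means activation above the mean of all tested compounds plus 3 SD, set per screening campaign, cut at about 17% in these data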
Target sequence (P14735 whole entry, looked up): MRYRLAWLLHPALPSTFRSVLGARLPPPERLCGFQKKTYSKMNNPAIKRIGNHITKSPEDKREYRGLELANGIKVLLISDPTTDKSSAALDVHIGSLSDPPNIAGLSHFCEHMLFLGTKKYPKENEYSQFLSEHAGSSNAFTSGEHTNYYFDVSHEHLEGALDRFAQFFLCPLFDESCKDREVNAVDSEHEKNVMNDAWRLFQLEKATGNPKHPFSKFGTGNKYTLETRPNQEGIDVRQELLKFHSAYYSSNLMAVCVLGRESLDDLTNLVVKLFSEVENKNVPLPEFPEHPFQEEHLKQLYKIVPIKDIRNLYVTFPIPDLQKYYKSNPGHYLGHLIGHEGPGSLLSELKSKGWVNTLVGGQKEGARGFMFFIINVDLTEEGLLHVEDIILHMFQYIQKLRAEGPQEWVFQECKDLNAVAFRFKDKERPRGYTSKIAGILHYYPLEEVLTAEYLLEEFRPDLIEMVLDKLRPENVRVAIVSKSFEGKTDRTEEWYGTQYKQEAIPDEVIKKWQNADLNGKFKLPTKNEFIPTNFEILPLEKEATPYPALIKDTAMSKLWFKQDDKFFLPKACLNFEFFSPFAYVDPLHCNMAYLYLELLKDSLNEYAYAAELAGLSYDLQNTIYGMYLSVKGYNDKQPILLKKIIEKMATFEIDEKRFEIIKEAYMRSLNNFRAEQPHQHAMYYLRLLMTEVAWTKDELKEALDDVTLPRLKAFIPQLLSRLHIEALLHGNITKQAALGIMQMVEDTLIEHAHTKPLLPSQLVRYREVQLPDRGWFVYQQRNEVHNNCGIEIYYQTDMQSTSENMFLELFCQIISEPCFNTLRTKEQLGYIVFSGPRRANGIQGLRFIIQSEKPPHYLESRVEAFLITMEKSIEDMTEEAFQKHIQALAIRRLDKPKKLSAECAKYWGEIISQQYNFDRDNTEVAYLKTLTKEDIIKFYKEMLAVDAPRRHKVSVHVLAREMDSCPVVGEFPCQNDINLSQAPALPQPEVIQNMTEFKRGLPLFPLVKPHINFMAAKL
CRFR2-BP antag – antagonists of CRF-BP/CRF-R2 complex, primary screen, cell-based, HEK293, calcium dye fluorescence, uHTS | actives 0.59% (n = 350,000) | AID 588475, 2011 | CRF-induced calcium fluorescence | inhibition, % at 11.8 µM;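 active means inhibition of the ligand-induced calcium signal above about 50% at the single tested concentration, limit read from the data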
IDE cell inh – human IDE inhibitors in live cells, primary screen, fluorescence polarization, HEK cells, FAbetaB substrate | actives 0.41% (n = 320,000) | FAbetaB cleavage | Insulin-degrading enzyme (Homo sapiens), P14735 | inhibition, % at 5.59 µM | AID 434962, 2010;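 active means percent inhibition above the average of all tested compounds plus 3 SD, set per screening campaign, cut at about 16% in these data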;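 further: IDE supplied by intact live HEK cells; FP after avidin binding of uncleaved biotin substrate so inhibition keeps polarization high; 0% = DMSO wells and 100% = 60 µM reference IDE inhibitor Ii1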
TPT1 inhibitor – Candida albicans TPT1 enzyme inhibitors, primary screen, biochemical, fluorescence polarization | tRNA 2'-phosphotransferase TPT1 (Candida albicans SC5314) | recombinant caTPT1, FP RNA substrate dephosphorylation | inhibition, % at 5 µM | actives 0.81% (n = 300,000);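 active means inhibition above the mean of all tested compounds plus 3 SD, set per screening campaign, cut at about 24% in these data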;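 further: plate controls were DMSO alone for no effect and ferristatin control at 100 nM for full effect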
Myeloid diff 2 – induction of myeloid progenitor differentiation, primary screen, cell-based, flow cytometry, MLPCN library | ER-HoxA9 myeloid progenitors, lysozyme-GFP differentiation | calls only at 10 µM | actives 1% (n = 360,000);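 active means normalized GFP-positive differentiation at or above the plate's own cutoff, the solvent-only control mean plus 3 SD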;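 further: cells exposed to compound for four days before flow analysis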
CRFR2-BP ag – agonists of CRF-BP/CRF-R2 complex, primary screen, cell-based, HEK293, calcium dye fluorescence, uHTS | calcium dye fluorescence (FLIPR); percent of saturating CRF peptide response | activation, % at 13.2 µM | actives 0.46% (n = 350,000) | CRF-binding protein / CRF receptor 2 complex (human);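 active means activation of at least 50%, plus an integration ratio under a set limit after plate pattern correction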;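 further: plate controls were neutral control wells without compound for no effect and CRF at EC100 for full effect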
TPT1 inh confirm – Candida albicans TPT1 inhibitors, confirmation, biochemical, fluorescence polarization, triplicate; shares compounds with TPT1 inhibitor; recombinant caTPT1, RNase T1 coupled; inhibition, % at 5 µM; actives 74% (n = 2,400); AID 2149, 2009;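 active means inhibition above the primary screen limit, the mean inhibition of all tested compounds plus 3 SD, cut at about 25% in these data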
RNase T1 counter – RNase T1 inhibitors, counter-screen for TPT1 inhibitor project, biochemical, fluorescence polarization; shares compounds with TPT1 inhibitor; RNase T1 cleavage, 1536-well; inhibition, % at 5 µM; actives 83% (n = 2,400); AID 2153, 2009;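 active means inhibition above the solvent-only control well mean plus 3 SD, limit set per screening run, cut at about 23% in these data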;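 further: plate controls were DMSO wells with enzyme for no effect and wells without RNase T1 for full effect; inhibitors block cleavage so intact labeled substrate keeps polarization high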
Numbers without * were called inactive; i = inactive; ? = inconclusive; / = not tested or not shown; + = active, no number. In the library only some 2.6% were active in any assay of this set; here they are far more common.

SMILES	IDE act	CRFR2-BP antag	IDE cell inh	TPT1 inhibitor	Myeloid diff 2	CRFR2-BP ag	others
O=C1NC(=O)C(CCc2ccncc2)(Cc2ccc([N+](=O)[O-])cc2)C(=O)N1	3.6	17.1	8.1	28.0*	i	6.6	TPT1 inh confirm=1.8;RNase T1 counter=4.4
Cn1c(O)c(/C=C/C=Nc2ccccc2)c(=O)n(C)c1=O	-4.6	-62.8	7.4	104.4*	i	84.8*	TPT1 inh confirm=110.7*;RNase T1 counter=117.9*
Oc1c(Br)cc(-c2ccccc2)cc1Br	3.8	72.1*	/	/	i	-1.6
O=C(CCCc1ccc(N(CCCl)CCCl)cc1)NCc1ccccc1	/	-22.4	/	/	?	5.9
O=[N+]([O-])c1ccccc1Cl	3.8	12.1	1.9	/	i	-1.9
CCCCn1c(O)c(/C=N/N2CCOCC2)c(=O)[nH]c1=S	7.6	-4.2	5.7	-1.4	i	2.7
OC(CNC1CCCCC1)C(F)(F)F (stereo unspecified)	19.9*	-8.6	8.7	0.1	i	-0.3
COc1ccc(NC(=O)c2cn(CCC#N)nc2-c2cccc([N+](=O)[O-])c2)cc1	4.6	-9.2	5.0	-2.8	i	-1.3
CC1CCC(C(C)C)C(OC(=O)Cn2c(COc3ccccc3)[n+](C)c3ccccc32)C1 (stereo unspecified)	21.0*	-20.6	-9.6	0.5	i	3.0
CCOc1ccc(-n2c(O)c(/C=C3\C=Nc4ccccc43)c(=O)[nH]c2=O)cc1	-2.3	-61.9	0.8	22.9	i	107.8*
COC(=O)C1=C(c2ccc3ccccc3c2)C[C@@H]2CC[C@H]1N2C(=O)N1CCCCC1	4.0	6.6	5.1	/	i	-0.1
Clc1ccc(COC(Cn2ccnc2)c2ccc(Cl)cc2Cl)cc1 (stereo unspecified)	-6.0	4.7	9.2	-3.9	i	0.9
CS(=O)(=O)N1Cc2ccccc2-n2nncc2C1	0.8	7.8	/	/	i	0.3
COc1ccccc1-n1c(O)c(/C=C2\C=Nc3ccccc32)c(=O)[nH]c1=O	0.9	-33.1	1.9	28.7*	i	1.6	TPT1 inh confirm=15.3;RNase T1 counter=22.2*
Cc1ccc(C)c(Cn2c(C(=O)O)c(C=O)c3ccccc32)c1	0.7	-13.8	9.0	123.5*	i	17.0	TPT1 inh confirm=142.6*;RNase T1 counter=137.0*
Cc1ccc(N2C(=O)CC(=O)NC2=O)cc1	1.5	9.8	-1.0	13.7	i	1.6
C=CCn1c(O)c(/C=C2\C=Nc3ccccc32)c(=O)[nH]c1=O	/	-25.1	-3.0	35.5*	i	1.5	TPT1 inh confirm=13.5;RNase T1 counter=20.6
CC(C(=O)O)N(C(=O)c1ccccc1)c1ccc(F)c(Cl)c1 (stereo unspecified)	2.7	10.3	1.6	-3.0	i	-0.6
C[C@@H]1CN([C@H](C)CO)C(=O)c2c(c3ccccc3n2C)-c2ccccc2CO[C@H]1CN(C)Cc1ccc2c(c1)OCCN2C	/	-14.8	/	/	i	-0.5
Cc1ccccc1[N+](=O)[O-]	-1.0	51.3*	2.0	/	i	13.2
Clc1ccc(C(c2ccc(Cl)cc2)n2cc[n+](CC(OCc3ccc(Cl)cc3Cl)c3ccc(Cl)cc3Cl)c2)cc1 (stereo unspecified)	18.6*	22.5	-5.0	-1.1	i	-0.1
COC(=O)C12CCc3c(ccc4cc(OC)ccc34)C1=CC(=O)C2 (stereo unspecified)	4.6	60.5*	/	/	i	-1.9
Cc1nc2ccccc2c(=O)n1-c1ccc(C(=O)O)cc1	17.6*	-10.0	4.2	2.5	i	0.4
O=C(O)CCC(=O)NCCC1=c2ccccc2=N/C1=C\c1c(O)n(Cc2ccc(F)cc2)c(=S)[nH]c1=O	7.4	-6.8	2.8	8.5	+	0.1
C[C@]12CCC3C(CC[C@H]4C[C@@H](O)CC[C@]34C)C1C[C@@H](Br)[C@H]2O (stereo partly specified)	/	/	-0.5	/	i	/
SMILES	IDE act	CRFR2-BP antag	IDE cell inh	TPT1 inhibitor	Myeloid diff 2	CRFR2-BP ag	others
NC(Cc1ccc(Cl)cc1)c1csc(Nc2ncccn2)n1 (stereo unspecified)	/	/	/	/	+	/
Cc1ccc2c(c1)N(C(=O)CCC(=O)N1CCC3(CC1)OCCO3)CCO2	3.1	4.3	0.0	-1.9	i	-0.8
CCOC(=O)C1=C(N)Oc2c(c(=O)oc3ccccc23)C12C(=O)N(C)c1ccccc12 (stereo unspecified)	1.2	-4.1	2.4	1.6	i	-2.3
C/C(=C\c1ccc(N(C)C)cc1)[N+](=O)[O-]	-10.0	1.3	3.3	10.8	i	5.8
CC(=O)OC1CC(OC2C(O)CC(OC3C(O)CC(OC4CCC5(C)C(CCC6C5CC(O)C5(C)C(C7=CC(=O)OC7)CCC65O)C4)OC3C)OC2C)OC(C)C1OC1OC(CO)C(O)C(O)C1O (stereo unspecified)	0.7	2.4	/	/	+	0.4
CC1(C)CSC(=NCc2ccccc2)N1	-1.4	4.1	-5.3	-0.6	i	190.8*
CCCCCCC(=O)c1c(O)n(-c2ccccc2OC)c(=O)[nH]c1=O	1.4	5.6	0.5	0.7	i	6.9
Cc1nc(C)c(C(=O)NN=Cc2ccc(N(CCCl)CCCl)cc2)s1	3.3	9.8	/	/	i	-9.9
CC(=O)N1CCC(N2CCCC(C(=O)c3cccc(Cl)c3)C2)CC1 (stereo unspecified)	2.2	67.1*	4.8	-6.3	i	1.8
CCCCn1c(O)c(/C=C/C=Nc2ccccc2)c(=O)[nH]c1=O	-8.2	-133.9	7.0	141.0*	i	112.8*
Cc1ccc(N2C(=O)CC(=O)NC2=O)c(C)c1	1.2	56.7*	0.8	10.2	i	-1.0
COc1ccc(C(c2nnnn2-c2ccc3c(c2)OCCO3)N2CCC3(CC2)C(=O)NCN3c2ccccc2)cc1 (stereo unspecified)	/	/	/	/	i	/
CN(C)c1ccc(/C=C/[N+](=O)[O-])cc1	-17.6	-117.5	9.3	51.0*	i	100.6*	TPT1 inh confirm=72.8*;RNase T1 counter=89.8*
CCCCC(=O)N/N=C/c1c(O)n(CCc2ccccc2)c(=O)[nH]c1=O	/	22.0	-9.3	3.4	i	0.9
Cc1nc2ccccc2c(=O)n1-c1c(Cl)cccc1Cl	/	8.9	/	/	i	0.0

Screening data from PubChem.
